Measured values as given in PubChem BioAssay (Tox21).
Records with an inconclusive call do not appear. A call without a number means that no potency is given here. Activity calls are given as the source filed them. Unless noted, calls come from the whole dose curve; as a rule, active = well fitted curve in the direction sought with a large enough effect in the repeat runs; inconclusive = weak or mixed curves; inactive = no such curve, though single readings can be large; an effect the other way counts as inactive or inconclusive.

What was measured:
[1] = qHTS assay to identify small molecule antagonists of the estrogen receptor alpha (ER-alpha) signaling pathway using the BG1 cell line in the presence of 0.1 nM 17-beta-estradiol - cell viability counter screen (AID 1259241); note: nearly all actives have a fitted effect of over 40% in size
Outline: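 Cells were plated and left 24 hr, compounds in DMSO were pinned in, 17beta-estradiol was added to 0.1 nM final, and after 22 hr CellTiter-Fluor reagent was added for 30 min before fluorescence was read.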

[2] = qHTS assay to identify small molecule antagonists of the androgen receptor (AR) signaling pathway using the MDA cell line in the presence of 0.5 nM R1881 - cell viability counter screen (AID 1259242); note: nearly all actives have a fitted effect of over 45% in size
Outline: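 Human breast carcinoma MDA-kb2 cells, cultured without CO2, receive compounds alongside 0.5 nM (final) R1881 agonist. After 16 hr at 37C, viability is taken as live-cell protease signal.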

[3] = qHTS assay to identify small molecule HDAC inhibitors (AID 1259364); note: potency is the fitted concentration of half-maximal effect;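 note: wild-type HCT-116 cells with endogenous class I/II HDAC activity; nearly all actives have a fitted effect of over 45% in size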
Outline: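 After a 2 hr compound incubation (37C, 5% CO2), HCT-116 cells seeded at 1,500/well the day before received HDAC-Glo reagent; signal read as luminescence after 30 min at room temperature.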

[4] = qHTS assay to identify small molecule HDAC inhibitors - cell viability counter screen (AID 1259365); note: series mostly up to about 92 µM; nearly all actives have a fitted effect of over 50% in size
Outline: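 Counter screen in wild-type HCT-116 cells: compounds dissolved in DMSO are pin-transferred onto overnight-plated cells and left 2hr at 37C. ATP-based CellTiter-Glo luminescence then measures viable cells.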

[5] = qHTS assay to identify small molecule agonists of the sonic hedgehog signaling (Shh) pathway - cell viability counter screen (AID 1259366); note: nearly all actives have a fitted effect of over 50% in size; note: potency is the fitted concentration of half-maximal effect
Outline: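 Cells are plated at 2,000 per well and left 4hr at 37C, 5% CO2 before compound addition. After 23hr of treatment, CellTiter-Fluor reagent is added for 1hr at 37C and fluorescence is measured.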

[6] = qHTS assay to identify small molecule antagonists of the sonic hedgehog signaling (Shh) pathway - cell viability counter screen (AID 1259367); note: nearly all actives have a fitted effect of over 55% in size; note: potency is the fitted concentration of half-maximal effect
Outline: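 Fluorescence read-out (CellTiter-Fluor, 1 hr at 37C) taken after 23 hr compound treatment of 3T3 Gli1-Luc cells stimulated with conditioned medium. Cells were seeded at 2,000 per well and pre-incubated 4 hr.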

[7] = qHTS assay to identify small molecule agonists of the sonic hedgehog signaling (Shh) pathway (AID 1259368; calls by dose curve;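 note: NIH/3T3-derived 3T3Gli1-Luc cells carrying a stable Gli1-driven firefly luciferase reporter; series mostly up to about 92 µM; nearly all actives have a fitted effect of over 15% in size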)
Outline: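 Stable NIH/3T3 Gli1-Luc reporter clone; 24 hr cpd exposure after a 4 hr settling period; luminescence endpoint.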

[8] = qHTS assay to identify small molecule antagonists of the sonic hedgehog signaling (Shh) pathway (AID 1259369; calls by dose curve; note: nearly all actives have a fitted effect of over 45% in size)
Outline: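 Gli1 transcriptional reporter (firefly Luc) in NIH/3T3 background, conditioned-medium activated. 24hr exposure, luminescence endpoint.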

[9] = molecular target: Estrogen receptor beta (Homo sapiens) (UniProt Q92731); experiment: qHTS assay to identify small molecule agonists of the estrogen receptor beta (ER-beta) signaling pathway (AID 1259377; active = well fitted activation curve with a large enough effect in the signal ratio in the repeat runs, not every such curve was filed as active; the % refers to the signal ratio)
Outline: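 Agonist mode cell assay in GripTite HEK293T cells expressing an ER-beta fusion that drives beta-lactamase from an Upstream Activator Sequence; 16 hr compound exposure at 37C, then 2 h LiveBLAzer B/G FRET substrate at room temperature, fluorescence read-out.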

[10] = molecular target: Estrogen receptor beta (Homo sapiens) (UniProt Q92731); experiment: qHTS assay to identify small molecule antagonists of the estrogen receptor beta (ER-beta) signaling pathway (AID 1259378; active = well fitted inhibition curve with a large enough effect in the signal ratio in the repeat runs, not every such curve was filed as active; the % refers to the signal ratio)
Outline: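 ER-beta-UAS-bla HEK293T cells in 2% charcoal-stripped FBS medium treated with compound plus 1nM final 17-beta-estradiol for 16 hr at 37C. Beta-lactamase reporter read by FRET substrate fluorescence after 2 hours at room temperature.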

[11] = qHTS assay to identify small molecule agonists of the androgen receptor (AR) signaling pathway in the presence of an antagonist - cell viability counter screen (AID 1259379);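 note: MDA-kb2 human breast cancer cells carrying an MMTV luciferase reporter; series mostly up to about 92 µM; nearly all actives have a fitted effect of over 25% in size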
Outline: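 Counter screen for cell viability run in parallel with the AR agonist-mode luciferase assay. MDA-kb2 cells were co-treated with nilutamide (3.0uM final) and compounds, then incubated 16 hr at 37C, and CellTiter-Fluor fluorescence was measured.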

[12] = qHTS assay to identify small molecule agonists of the estrogen receptor beta (ER-beta) signaling pathway - cell viability counter screen (AID 1259380); note: nearly all actives have a fitted effect of over 30% in size
Outline: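 In this qHTS counter screen, HEK293T cells carrying an ER-beta/UAS beta-lactamase reporter, grown in 2% charcoal-stripped FBS, received compound for 16 hr; ATP-based CellTiter-Glo luminescence was then read after 30 min at room temperature.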

[13] = qHTS assay to identify small molecule antagonists of the estrogen receptor beta (ER-beta) signaling pathway - cell viability counter screen (AID 1259382); note: series mostly up to about 92 µM; nearly all actives have a fitted effect of over 55% in size
Outline: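 HEK293T ER-beta-UAS-bla, 2% charcoal-stripped FBS; compounds + 1nM E2 16 hr 37C; CellTiter-Glo luminescence, 30 min RT.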

[14] = molecular target: Estrogen receptor (Homo sapiens) (UniProt P03372); experiment: qHTS assay to identify small molecule agonists of the estrogen receptor alpha (ER-alpha) signaling pathway in the presence of an antagonist (AID 1259383; calls by dose curve; note: top concentration of the series differs between compounds; nearly all actives have a fitted effect of over 15% in size)
Outline: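 ER-alpha agonism measured under antagonist challenge: 10.0nM ICI-182,780 (final) plus compound, 15 concentrations, 22hr, VM7Luc4E2 ERE-luciferase cells. Read by luminescence.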

[15] = qHTS assay to identify small molecule agonists or antagonists of the thyroid stimulating hormone receptor (TSHR) signaling pathway - wild type cell line counter screen (AID 1259384; calls by dose curve)
Outline: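 Wild-type Hek293 cells, 800/well, 18 h at 37C, then compound with Ro20-1724 for 30 min RT. cAMP by HTRF (cAMP-d2/anti-cAMP cryptate), 1 h RT, fluorescence read. 15 concentrations, triplicates.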

[16] = molecular target: Thyrotropin receptor (Homo sapiens) (UniProt P16473); experiment: qHTS assay to identify small molecule antagonists of the thyroid stimulating hormone receptor (TSHR) signaling pathway (AID 1259385; calls by dose curve; note: nearly all actives have a fitted effect of over 20% in size)
Outline: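 TSHR-HEK293 cells (800/well) plated 18 h, then compounds with Ro20-1724 and TSH at 1.5 ng/mL final, 30 min at room temperature. cAMP quantified by HTRF (cAMP-d2/anti-cAMP-cryptate, 1 h); 15 concentrations in triplicate.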

[17] = molecular target: Estrogen receptor (Homo sapiens) (UniProt P03372); experiment: qHTS assay to identify small molecule antagonists of the estrogen receptor alpha (ER-alpha) signaling pathway using the BG1 cell line in the presence of 0.1 nM 17-beta-estradiol (AID 1259244); note: nearly all actives have a fitted effect of over 50% in size
Outline: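 Seeding of stripped-serum-adapted VM7Luc4E2 cells, 24 h attachment, compound transfer, then 0.1 nM final 17beta-estradiol; after 22 h incubation, ONE-Glo reagent and luminescence reading.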

[18] = molecular target: Androgen receptor (Homo sapiens) (UniProt P10275); experiment: qHTS assay to identify small molecule antagonists of the androgen receptor (AR) signaling pathway using the MDA cell line in the presence of 0.5 nM R1881 (AID 1259243); note: nearly all actives have a fitted effect of over 50% in size
Outline: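 Cells: MDA-kb2 (MMTV-luc). Stimulus: 0.5 nM R1881. Time: 16 hr, 37C, no CO2. Detection: ONE-Glo luminescence after 30 min at RT.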

[19] = molecular target: Androgen receptor (Homo sapiens) (UniProt P10275); experiment: qHTS assay to identify small molecule agonists of the androgen receptor (AR) signaling pathway in the presence of an antagonist (AID 1259381; calls by dose curve; note: nearly all actives have a fitted effect of over 15% in size)
Outline: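 AR antagonist background: nilutamide 3.0uM final. Cell line: MDA-kb2, MMTV-driven luciferase, responsive to both AR and GR. Exposure 16hr, 37C, no CO2; ONE-Glo luminescence.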

[20] = qHTS assay to identify small molecule phospholipidosis (PLD) inducers (AID 1259344; active = well fitted curve in the direction sought with a large enough effect; an effect the other way counts as inactive or inconclusive)
Outline: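 Read-out is LipidTOX Red fluorescence (ex 595/em 615) imaged in HepG2 cells after 24 h compound exposure at 37 C, with Hoechst nuclear counterstain (ex 352/em 461) allowing per-cell normalisation.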

Estrogen receptor beta (Homo sapiens), sequence (Q92731 whole entry, looked up, the tested form may be a part): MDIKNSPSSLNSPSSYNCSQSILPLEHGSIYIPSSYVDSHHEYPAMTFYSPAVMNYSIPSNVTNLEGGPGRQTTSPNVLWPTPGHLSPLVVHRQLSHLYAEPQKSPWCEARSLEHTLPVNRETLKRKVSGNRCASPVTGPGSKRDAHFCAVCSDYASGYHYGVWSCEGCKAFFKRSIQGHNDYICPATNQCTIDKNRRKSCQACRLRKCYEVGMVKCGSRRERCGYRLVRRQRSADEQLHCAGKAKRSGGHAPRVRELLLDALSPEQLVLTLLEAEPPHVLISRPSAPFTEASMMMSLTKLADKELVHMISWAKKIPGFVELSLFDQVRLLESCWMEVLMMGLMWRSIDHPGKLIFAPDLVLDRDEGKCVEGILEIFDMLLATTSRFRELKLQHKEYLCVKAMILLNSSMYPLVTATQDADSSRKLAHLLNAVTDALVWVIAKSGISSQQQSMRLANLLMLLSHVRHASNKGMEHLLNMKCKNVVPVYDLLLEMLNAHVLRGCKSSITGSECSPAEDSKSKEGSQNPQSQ
Thyrotropin receptor (Homo sapiens), sequence (P16473 whole entry, looked up): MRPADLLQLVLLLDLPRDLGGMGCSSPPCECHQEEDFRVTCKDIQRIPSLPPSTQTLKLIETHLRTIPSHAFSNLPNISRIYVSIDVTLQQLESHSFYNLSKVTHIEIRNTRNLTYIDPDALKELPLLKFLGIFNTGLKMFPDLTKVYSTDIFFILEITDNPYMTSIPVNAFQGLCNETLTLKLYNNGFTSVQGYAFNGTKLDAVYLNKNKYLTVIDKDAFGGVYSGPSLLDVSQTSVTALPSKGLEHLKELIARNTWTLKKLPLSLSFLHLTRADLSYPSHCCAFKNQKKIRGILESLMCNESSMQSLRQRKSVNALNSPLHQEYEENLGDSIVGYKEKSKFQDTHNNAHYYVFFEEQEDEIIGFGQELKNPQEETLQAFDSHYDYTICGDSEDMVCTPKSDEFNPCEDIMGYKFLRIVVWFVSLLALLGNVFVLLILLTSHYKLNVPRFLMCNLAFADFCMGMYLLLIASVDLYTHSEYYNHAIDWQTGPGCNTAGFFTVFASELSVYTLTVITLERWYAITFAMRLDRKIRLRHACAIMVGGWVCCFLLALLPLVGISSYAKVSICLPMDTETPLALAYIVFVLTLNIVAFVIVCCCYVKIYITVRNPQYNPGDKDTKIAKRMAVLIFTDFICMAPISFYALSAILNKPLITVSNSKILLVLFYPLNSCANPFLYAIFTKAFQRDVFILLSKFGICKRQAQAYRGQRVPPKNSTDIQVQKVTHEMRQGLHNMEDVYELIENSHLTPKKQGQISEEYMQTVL
Estrogen receptor (Homo sapiens), sequence (P03372 whole entry, looked up): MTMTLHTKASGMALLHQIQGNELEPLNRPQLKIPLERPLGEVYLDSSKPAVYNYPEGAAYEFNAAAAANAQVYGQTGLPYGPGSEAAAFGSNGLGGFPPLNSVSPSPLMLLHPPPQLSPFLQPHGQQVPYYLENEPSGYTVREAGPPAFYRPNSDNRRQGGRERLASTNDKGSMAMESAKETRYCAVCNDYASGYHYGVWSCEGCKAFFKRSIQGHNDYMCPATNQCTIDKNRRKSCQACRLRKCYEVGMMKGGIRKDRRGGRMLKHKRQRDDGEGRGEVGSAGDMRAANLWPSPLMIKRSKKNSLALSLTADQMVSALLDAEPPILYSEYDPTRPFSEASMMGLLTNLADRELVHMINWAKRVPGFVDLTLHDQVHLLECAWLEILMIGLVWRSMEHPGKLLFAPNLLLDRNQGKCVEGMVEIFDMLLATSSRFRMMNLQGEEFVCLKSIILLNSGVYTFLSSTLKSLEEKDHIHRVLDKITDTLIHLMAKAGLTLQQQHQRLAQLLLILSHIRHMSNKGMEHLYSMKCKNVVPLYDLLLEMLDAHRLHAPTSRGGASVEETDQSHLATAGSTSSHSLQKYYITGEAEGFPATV
Androgen receptor (Homo sapiens), sequence (P10275 whole entry, looked up): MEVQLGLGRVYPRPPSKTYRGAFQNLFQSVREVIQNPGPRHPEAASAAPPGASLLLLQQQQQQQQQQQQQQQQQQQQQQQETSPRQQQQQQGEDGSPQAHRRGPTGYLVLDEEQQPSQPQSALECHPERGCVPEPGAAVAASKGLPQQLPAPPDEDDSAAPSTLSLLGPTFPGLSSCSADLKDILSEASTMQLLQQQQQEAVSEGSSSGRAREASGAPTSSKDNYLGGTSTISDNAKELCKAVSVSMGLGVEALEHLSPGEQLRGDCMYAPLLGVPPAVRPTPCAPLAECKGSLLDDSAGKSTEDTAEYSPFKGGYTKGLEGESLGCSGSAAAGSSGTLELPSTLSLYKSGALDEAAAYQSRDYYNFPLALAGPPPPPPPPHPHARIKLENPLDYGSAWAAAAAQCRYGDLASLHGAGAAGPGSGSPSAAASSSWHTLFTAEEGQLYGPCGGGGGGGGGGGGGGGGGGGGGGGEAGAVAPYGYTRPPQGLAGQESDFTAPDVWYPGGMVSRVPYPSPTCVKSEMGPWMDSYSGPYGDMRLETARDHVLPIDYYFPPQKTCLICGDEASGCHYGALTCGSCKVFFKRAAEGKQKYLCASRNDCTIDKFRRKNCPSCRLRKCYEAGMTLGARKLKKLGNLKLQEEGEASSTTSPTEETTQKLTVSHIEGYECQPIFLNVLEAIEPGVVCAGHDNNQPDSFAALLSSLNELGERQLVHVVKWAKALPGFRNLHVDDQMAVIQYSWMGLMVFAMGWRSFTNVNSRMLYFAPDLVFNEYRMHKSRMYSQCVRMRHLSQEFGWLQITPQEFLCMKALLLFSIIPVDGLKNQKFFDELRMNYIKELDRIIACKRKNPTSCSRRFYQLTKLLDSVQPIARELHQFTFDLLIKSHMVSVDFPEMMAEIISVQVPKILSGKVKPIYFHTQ

SMILES	Potency [1]	Potency [2]	Potency [3]	Potency [4]	Potency [5]	Potency [6]	Potency [7]	Potency [8]	Potency [9]	Potency [10]	Potency [11]	Potency [12]	Potency [13]	Potency [14]	outcome [15]	Potency [16]	Potency [17]	Potency [18]	Potency [19]	outcome [20]
Cc1ccc(N)c(C)c1	inactive	inactive	inactive	inactive	inactive	inactive	inactive	inactive	inactive	inactive	inactive	inactive	inactive							
Nc1cccc2ccccc12	inactive	inactive	inactive	inactive	inactive	inactive	inactive				inactive	inactive	inactive	inactive	inactive	inactive				
CCOC(=O)C1OC1(C)c1ccccc1 (configuration not stated)	inactive	inactive	inactive	inactive	inactive	inactive	inactive	inactive		inactive	inactive		inactive		inactive	inactive				
NC(=S)c1c(Cl)cccc1Cl	inactive	inactive		inactive	inactive	inactive	inactive	inactive	inactive	inactive	inactive		inactive		inactive	inactive	inactive			
O=C(Cl)OCCOCCOC(=O)Cl	inactive		inactive	inactive	inactive	inactive	inactive	inactive			inactive			inactive	inactive	inactive	inactive	inactive	inactive	
C[Si](Cn1cncn1)(c1ccc(F)cc1)c1ccc(F)cc1	inactive	inactive	inactive	inactive	inactive	inactive	inactive		inactive		inactive	inactive	inactive		inactive	inactive				
CC(C)(C)OOC(C)(C)CCC(C)(C)OOC(C)(C)C	inactive	inactive	inactive	inactive	inactive	inactive	inactive	inactive	inactive	inactive	inactive	inactive			inactive	inactive				
O=C(O)C(F)(F)C(F)(F)C(F)(F)C(F)(F)C(F)(F)F	inactive	inactive		inactive	inactive	inactive	inactive		inactive	inactive	inactive					inactive	inactive			
O=C(O)c1cc(Cl)ccc1Cl	inactive	inactive	inactive	inactive	inactive	inactive	inactive	inactive		inactive	inactive		inactive							
C[C@H]1[C@@H]2Cc3ccc(O)cc3[C@@]1(C)CCN2C	inactive	inactive		inactive	inactive	inactive	inactive		inactive	inactive	inactive	inactive	inactive		inactive	inactive				inactive
COC1=CC(=O)O[C@@H](/C=C/c2ccc3c(c2)OCO3)C1	inactive		23.3 µM (active)	inactive	inactive	inactive	inactive				inactive		inactive		inactive	inactive				
CC(C)(C)NCC(O)c1cc(Cl)c(N)c(C(F)(F)F)c1 (configuration not stated)		inactive	inactive	inactive	7.5 µM (active)	9.44 µM (active)	inactive	inactive			inactive	inactive	inactive	inactive		inactive	inactive	inactive	inactive	inactive
COc1ccc(C(=O)c2c(C)n(CCN3CCOCC3)c3ccccc23)cc1	inactive		inactive	inactive			inactive	inactive	inactive	inactive	inactive	inactive	inactive							inactive
